This passage reports growth results from PubChem BioAssay (NCI).

Common to all, as to assay: NCI-60 one-dose screen, 48 h (100 = growth as untreated, 0 = no growth, -100 = all killed)
Common to all, as to conditions: 10 µM unless noted

Test [1] deals with NCI-H23 lung.
In test [2] the test system is NCI-H226 lung.
The test system of test [3] is NCI-H322M lung.
Test [4] has as its system HOP-62 NSCLC.
Test [5] concerns NCI-H460 lung.
Test [6] relates to HOP-92 NSCLC.
Test [7] relates to NCI-H522 lung.
The test system of test [8] is A549/ATCC NSCLC.
Test [9] deals with 786-0 renal.
In test [10] the test system is DU-145 prostate.
The subject of test [11] is K-562 leukemia.
Test [12] deals with MALME-3M melanoma.
Test [13] relates to MDA-MB-231 breast.
Test [14] has as its system SF-268 CNS.
Test [15] concerns SF-295 CNS.
Test [16] deals with SF-539 CNS.
Test [17] has as its system UACC-257 melanoma.
Test [18] deals with RXF 393 renal.
In test [19] the test system is M14 melanoma.

About 83,000 compounds went through this panel and 20% of them were active in at least one assay; those are over-represented in the sample as a whole.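 Cell lines were cultured in 96-well plates, exposed to a single compound concentration, and assessed for percent growth 48 hours later.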 Values without a mark were called inactive. Active and inactive are the calls of the source. How the source made its calls: active means growth percent below 10; inactive means the rest.

`c1ccc([P+](CCCc2n(Cc3ccc4ccccc4c3)c3ccccc3[n+]2Cc2ccc3ccccc3c2)(c2ccccc2)c2ccccc2)cc1`: the growth in test [1] is 44%; in test [2], 83.5%; in test [3], 63.8%; in test [4] it was 61.6%; in test [5], 34.8%; in test [6], 46.3%. The growth in [7] is 60.2%; in test [8] it was 80.2%; in test [9], 70.8%; in test [10], 82.1%; in [11] it was 23.7%; in [12] it was 65.2%. Besides, the growth in test [13] is 51%; in [14] it was 79%; in test [15], 41.1%; in test [16], 36.8%; in test [17], 84%.

With `C=C(C)C1CCC(=C)C2CCC3(C)OC12/C=C(/COC(C)=O)CCC3O` (stereo unspecified), the growth in test [1] is 111%; in test [2] it was 102%; in test [3], 97.9%; in [4] it was 103%; in test [5], 104%; in [6], 60.6%. In addition, the growth was 93.3% in test [7]; 74.2% in test [8]; 106% in [9]; 100% in test [10]; 88.6% in test [11]; 137% in test [12]. The growth in test [13] was 105%; in [18], 98.4%; in [14] it was 105%; in test [16], 104%; in test [17] it was 37.9%; in test [19], 109%.

`N[C@@H]1CCC[C@H]1NCCCCN1C(=O)c2cccc3cccc(c23)C1=O`: the growth was 80.4% in test [1]; 91.9% in test [2]; 64.4% in [3]; 81.9% in test [4]; 59.8% in [5]; 48% in [6]. In addition, the growth was 65.8% in [7]; 67.4% in [8]; 58% in test [9]; 59.8% in [10]; 60.4% in test [11]; 116% in test [12]. Further, the growth was 58.2% in test [13]; 72.8% in [18]; 52.6% in [14]; 84.4% in test [15]; 7.65% (active) in test [16]; 100% in test [17]. Besides, the growth in test [19] was 64%.

In the case of `CC1(C)C(=O)/C(=C\c2cccnc2)C[C@]2(C)[C@H]3CC=C4[C@@H]5C[C@@](C)(C(=O)O)CC[C@]5(C)CC[C@@]4(C)[C@]3(C)CC[C@@H]12`, the growth was 102% in test [1]; 92.9% in test [2]; 93.1% in test [3]; 96.6% in [4]; 101% in test [5]; 88.9% in test [6]. For the same compound, the growth was 87.1% in test [7]; 78.8% in test [8]; 101% in [9]; 104% in test [10]; 80.7% in [11]; 126% in [12]. Moreover, the growth in [13] is 101%; in test [18], 92.2%; in test [14] it was 98.9%; in test [15] it was 93.9%; in test [16] it was 101%; in test [17], 87.7%. Also, in test [19], the growth is 100%.

For `COc1ccc(/C(C)=C(\c2ccc(Cl)cc2)c2ccc(OCCN(C)C)cc2)cc1F`, the growth is 86.7% in [1]; 95.5% in test [2]; 77.4% in test [3]; 64.8% in [4]; 22.2% in test [5]; 65.6% in test [6]. The growth in [7] was 87.5%; in test [8] it was 59%; in test [9], 62.9%; in test [10] it was 79.5%; in test [11] it was 3.97% (active); in test [12] it was 19.2%. For the same compound, the growth is 71.3% in test [13]; 74.5% in test [14]; 42.5% in test [15]; 55.2% in test [16]; 5.92% (active) in [17].

Take `Cc1ccc(/C=C(\C#N)n2nnc3cc(Cl)c(Cl)cc32)cc1`: the growth in [1] was 24.8%; in [2] it was -9.44% (active); in test [3], 49.5%; in test [4], 33.8%; in [5], 12.8%; in [6] it was -7.83% (active). Further, the growth in [7] was 17.3%; in [8], 38.8%; in test [9], 5.73% (active); in test [10] it was 3.78% (active); in [11], 6.41% (active); in [12], 44%. For the same compound, the growth was -14.9% (active) in [13]; -33.5% (active) in test [18]; 12% in test [14]; -0.103% (active) in test [15]; -13.1% (active) in test [16]; 50.3% in test [17]. In [19], the growth was -23% (active).

On to `O=C1C2=C(CCN(Cc3ccccc3)C2)N2CCN=C2N1Cc1ccc(F)cc1F`, for which the growth in [1] was 32.2%; in [2], 29%; in test [3], 45.4%; in [4] it was 33.6%; in test [5], 15.5%; in [6], 41.9%. The growth was 24.2% in test [7]; 26.7% in test [8]; 55.2% in test [9]; 32.6% in test [10]; 33.1% in [11]; 41.5% in [12]. Besides, the growth in [13] is 20.4%; in test [18], 55%; in [14], 40.2%; in [15], 5.35% (active); in test [16], 40.1%; in [17], 13.6%. Further, the growth in test [19] was 35.9%.

On to `CCC(=O)OC1=C(C)SC2=NC(c3ccc(Cl)c(Cl)c3)=CC(c3cc(OC)c(OC)c(OC)c3)N21` (stereo unspecified), for which the growth in test [1] was 98.5%; in test [2], 95%; in [3] it was 97.4%; in test [4] it was 95.9%; in test [5], 108%; in test [6], 67.9%. The growth in [7] was 97.8%; in [8] it was 105%; in [9] it was 104%; in [10] it was 114%; in test [11], 103%; in test [12], 104%. The growth in [13] is 90.2%; in test [18], 91%; in [14], 102%; in test [15] it was 94.8%; in test [16], 90.9%; in test [19], 106%.
